Test results: PubChem BioAssay
Active and inactive are the calls of the source.

Assays:
[1] = test system: Plasmodium falciparum Sir2 (PF13_0152, Sir2A); experiment: Plasmodium falciparum Sir2A binding compounds – biochemical, small-molecule microarray, 635 nm fluorescence, primary screen (AID 1098); settings: fluorescence 635 nm, higher = more signal;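 note: score merges spot fluorescence intensity with its signal-to-noise ratio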
[2] = probe aDKK1 binding to arrayed compounds – biochemical, biotinylated probe, 635/667 nm fluorescence, primary screen (AID 1099); settings: small-molecule microarray, higher = more signal;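 note: score merges 667nm spot fluorescence with signal to noise across triplicate slides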
[3] = probe aCHRDL2 binding to arrayed compounds – biochemical, biotinylated probe, 635/667 nm fluorescence, primary screen (AID 1100); settings: small-molecule microarray, higher = more signal
[4] = change in splice reporter luminescence, either direction, cell-based, HEK293, spliceosome inhibition project, primary screen (AID 1101); settings: HEK293 splicing luciferase reporter, 24 h, higher = more signal, called active from +8 up or from −8 down;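 note: HEK293 cells carrying a splicing-competent luciferase reporter gene; test concentration not given here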
[5] = target: Fibroblast growth factor 10 (Homo sapiens) (UniProt O15520); experiment: compounds binding fibroblast growth factor 10 – biochemical, small-molecule microarray, 635 nm fluorescence, primary screen (AID 1102); settings: FGF10 binding, fluorescence 635 nm, higher = more signal
Sequence of Fibroblast growth factor 10 (Homo sapiens) (O15520 whole entry, looked up): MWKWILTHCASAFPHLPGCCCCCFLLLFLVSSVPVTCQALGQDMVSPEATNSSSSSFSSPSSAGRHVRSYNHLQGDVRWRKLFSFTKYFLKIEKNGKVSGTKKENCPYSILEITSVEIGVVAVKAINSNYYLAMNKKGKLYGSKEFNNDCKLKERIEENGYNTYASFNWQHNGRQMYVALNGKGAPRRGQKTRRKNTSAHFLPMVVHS

[6] = test system: glycogen synthase kinase-3 (GSK3A per assay name; protocol says GSK3B); experiment: compounds binding glycogen synthase kinase-3 – biochemical, small-molecule microarray, 635 nm fluorescence, GSK3A, primary screen (AID 1103); settings: fluorescence 635 nm, higher = more signal; note: the record names both GSK3A and GSK3B
[7] = target: Epidermal growth factor receptor (Homo sapiens) (UniProt P00533); experiment: compounds binding epidermal growth factor receptor – biochemical, small-molecule microarray, 635 nm fluorescence, primary screen (AID 1104); settings: EGFR binding, higher = more signal;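 note: score merges 667 nm emission intensity with spot signal to noise over triplicate slides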
Sequence of Epidermal growth factor receptor (Homo sapiens) (P00533 whole entry, looked up): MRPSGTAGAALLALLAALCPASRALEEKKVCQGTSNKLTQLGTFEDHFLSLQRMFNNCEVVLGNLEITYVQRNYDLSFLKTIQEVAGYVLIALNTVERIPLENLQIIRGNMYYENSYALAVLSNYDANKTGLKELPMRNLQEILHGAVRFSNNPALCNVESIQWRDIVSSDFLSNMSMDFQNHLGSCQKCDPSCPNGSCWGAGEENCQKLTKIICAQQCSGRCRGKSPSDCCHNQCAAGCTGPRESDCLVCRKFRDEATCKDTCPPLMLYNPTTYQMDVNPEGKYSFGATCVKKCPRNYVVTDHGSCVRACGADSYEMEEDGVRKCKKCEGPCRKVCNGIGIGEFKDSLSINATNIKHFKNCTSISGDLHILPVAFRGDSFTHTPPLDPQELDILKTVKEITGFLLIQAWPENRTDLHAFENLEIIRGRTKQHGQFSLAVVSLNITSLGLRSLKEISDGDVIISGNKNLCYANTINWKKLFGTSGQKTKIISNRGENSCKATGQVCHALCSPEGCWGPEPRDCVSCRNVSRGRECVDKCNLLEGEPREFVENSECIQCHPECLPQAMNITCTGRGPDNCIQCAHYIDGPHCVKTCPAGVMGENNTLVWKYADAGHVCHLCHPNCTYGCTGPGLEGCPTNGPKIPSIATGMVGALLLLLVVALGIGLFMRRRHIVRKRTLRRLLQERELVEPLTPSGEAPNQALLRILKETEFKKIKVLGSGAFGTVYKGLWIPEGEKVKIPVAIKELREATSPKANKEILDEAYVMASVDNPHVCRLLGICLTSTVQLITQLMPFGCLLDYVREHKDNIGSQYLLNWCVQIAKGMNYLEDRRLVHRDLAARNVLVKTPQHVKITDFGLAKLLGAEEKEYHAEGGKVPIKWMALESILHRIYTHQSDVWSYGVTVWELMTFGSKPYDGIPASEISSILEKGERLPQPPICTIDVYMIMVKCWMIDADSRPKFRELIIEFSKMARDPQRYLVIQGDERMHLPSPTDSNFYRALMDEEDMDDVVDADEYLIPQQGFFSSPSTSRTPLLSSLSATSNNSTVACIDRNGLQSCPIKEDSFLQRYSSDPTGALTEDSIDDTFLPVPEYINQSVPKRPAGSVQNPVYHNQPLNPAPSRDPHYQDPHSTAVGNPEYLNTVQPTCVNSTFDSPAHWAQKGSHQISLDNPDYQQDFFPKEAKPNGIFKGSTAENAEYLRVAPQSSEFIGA

[8] = target: Follistatin-related protein 3 (Homo sapiens) (UniProt O95633); experiment: compounds binding follistatin-related protein 3 – biochemical, small-molecule microarray, 635 nm fluorescence, primary screen (AID 1105); settings: FSTL3 binding, higher = more signal;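 note: score merges emission near 667 nm and signal to noise per printed spot across three slides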
Sequence of Follistatin-related protein 3 (Homo sapiens) (O95633 whole entry, looked up): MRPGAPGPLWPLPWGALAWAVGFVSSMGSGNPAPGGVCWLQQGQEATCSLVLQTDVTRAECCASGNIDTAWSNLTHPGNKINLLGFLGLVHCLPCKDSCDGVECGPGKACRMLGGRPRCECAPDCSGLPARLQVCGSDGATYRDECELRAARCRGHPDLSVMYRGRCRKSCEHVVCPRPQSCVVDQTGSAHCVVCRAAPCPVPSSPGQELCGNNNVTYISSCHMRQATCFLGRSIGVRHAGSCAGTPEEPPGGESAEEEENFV

[9] = target: Dickkopf-related protein 1 (Homo sapiens) (UniProt O94907); experiment: small molecules binding DKK1 protein – biochemical, small-molecule microarray, 635 nm fluorescence scan, primary screen (AID 1106); settings: higher = more signal;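 note: score merges emission near 667 nm with signal to noise over three replicate slides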
Sequence of Dickkopf-related protein 1 (Homo sapiens) (O94907 whole entry, looked up): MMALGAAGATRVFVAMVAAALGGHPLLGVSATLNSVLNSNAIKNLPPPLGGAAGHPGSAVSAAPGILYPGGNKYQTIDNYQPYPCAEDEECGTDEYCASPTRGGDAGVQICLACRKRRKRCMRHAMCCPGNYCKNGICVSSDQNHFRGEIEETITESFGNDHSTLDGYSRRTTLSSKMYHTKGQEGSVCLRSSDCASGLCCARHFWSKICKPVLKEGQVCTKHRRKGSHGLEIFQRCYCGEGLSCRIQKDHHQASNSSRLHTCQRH

[10] = test system: Inhibin beta A chain (activin A); experiment: small molecules binding activin A – biochemical, small-molecule microarray, 635 nm fluorescence scan, primary screen (AID 1107); settings: INHBA, higher = more signal;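 note: mouse activin A protein probed at 4.33 µg/mL on printed slides; score merges bound-protein fluorescence near 667 nm with spot signal-to-noise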
[11] = test system: Human papillomavirus type 1a protein E7 (residues 44-93); experiment: small molecules binding HPV E7 44-93 – biochemical, small-molecule microarray, residues 44-93, 635 nm fluorescence, primary screen (AID 1108); settings: fluorescence 635 nm, higher = more signal;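 note: E7 fragment applied at 1 µg/mL in TBST for 1 h at 4 C; score combines spot fluorescence with its signal to noise ratio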
[12] = hepatitis C replication reporter changes, two-sided – Huh7 cells, luciferase reporter, HCV replication inhibitor project, primary screen (AID 1109); settings: Huh7 HCV replicon luciferase reporter, 48 h; higher = more signal;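 note: huh7 hepatoma cells harbouring a luciferase neomycin HCV replicon reporter; luciferase luminescence as measure of HCV replicon replication; test concentration not given here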
[13] = target: Left-right determination factor 2 (Homo sapiens) (UniProt O00292); experiment: small molecules binding LEFTY2 protein – biochemical, small-molecule microarray, 635 nm fluorescence scan, primary screen (AID 1110); settings: higher = more signal
Sequence of Left-right determination factor 2 (Homo sapiens) (O00292 whole entry, looked up): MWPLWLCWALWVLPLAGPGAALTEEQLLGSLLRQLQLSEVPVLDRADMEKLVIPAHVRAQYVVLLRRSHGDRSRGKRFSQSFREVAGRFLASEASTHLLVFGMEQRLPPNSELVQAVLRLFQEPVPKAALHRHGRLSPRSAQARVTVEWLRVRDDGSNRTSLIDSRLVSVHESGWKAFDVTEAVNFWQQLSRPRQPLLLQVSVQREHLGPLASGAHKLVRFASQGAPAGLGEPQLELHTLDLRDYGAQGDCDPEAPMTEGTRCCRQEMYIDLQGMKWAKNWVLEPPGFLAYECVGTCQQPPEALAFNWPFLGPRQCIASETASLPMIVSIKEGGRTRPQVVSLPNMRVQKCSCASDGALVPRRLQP

[14] = target: Calmodulin-1 (Homo sapiens) (UniProt P0DP23); experiment: small molecules binding calmodulin-1 with EGTA – biochemical, small-molecule microarray, Cy5-labelled CALM1, profiling panel (AID 1111); settings: Cy5-CALM1 binding fluorescence, higher = more signal;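 note: labelled calmodulin applied in Tris saline Tween buffer holding calcium plus EGTA and DTT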
[15] = target: Calmodulin-1 (Homo sapiens) (UniProt P0DP23); experiment: small molecules binding Ca-loaded calmodulin-1 – biochemical, small-molecule microarray, Cy5-labelled CALM1, plus calcium, artefact control for SMM control-protein annotation, profiling panel (AID 1112); settings: Cy5-CALM1 binding fluorescence, higher = more signal;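 note: score merges spot fluorescence with signal to noise from triplicate slides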
[16] = probe aWnt5a binding to arrayed compounds – biochemical, biotinylated probe, 635/667 nm fluorescence, primary screen (AID 1113); settings: small-molecule microarray, higher = more signal;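 note: score merges 667 nm fluorescence intensity with signal-to-noise per printed feature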
[17] = probe aShh binding to arrayed compounds – biochemical, biotinylated probe, 635/667 nm fluorescence, primary screen (AID 1114); settings: small-molecule microarray, higher = more signal;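 note: probe is biotin-labelled aShh protein from a stem cell growth factor screen; measures binding of labelled protein to compounds printed on the slide; score merges feature fluorescence at 667 nm with signal-to-noise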
[18] = probe aNog binding to arrayed compounds – biochemical, biotinylated probe, 635/667 nm fluorescence, primary screen (AID 1115); settings: small-molecule microarray, higher = more signal;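 note: probe is biotinylated aNog protein used at 0.15 µg/mL for 1 h at 4 C; z-score combines 667 nm fluorescence of each spot with its signal to noise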
[19] = target: Torsin-1A-interacting protein 1 (Homo sapiens) (UniProt Q5JTV8); experiment: compound microarray binding of lysate hLAP1 – cell lysate, small-molecule microarray, COS7 lysate, 635/667 nm fluorescence, primary screen (AID 1116); settings: 635 nm fluorescence, higher = more signal
Sequence of Torsin-1A-interacting protein 1 (Homo sapiens) (Q5JTV8 whole entry, looked up): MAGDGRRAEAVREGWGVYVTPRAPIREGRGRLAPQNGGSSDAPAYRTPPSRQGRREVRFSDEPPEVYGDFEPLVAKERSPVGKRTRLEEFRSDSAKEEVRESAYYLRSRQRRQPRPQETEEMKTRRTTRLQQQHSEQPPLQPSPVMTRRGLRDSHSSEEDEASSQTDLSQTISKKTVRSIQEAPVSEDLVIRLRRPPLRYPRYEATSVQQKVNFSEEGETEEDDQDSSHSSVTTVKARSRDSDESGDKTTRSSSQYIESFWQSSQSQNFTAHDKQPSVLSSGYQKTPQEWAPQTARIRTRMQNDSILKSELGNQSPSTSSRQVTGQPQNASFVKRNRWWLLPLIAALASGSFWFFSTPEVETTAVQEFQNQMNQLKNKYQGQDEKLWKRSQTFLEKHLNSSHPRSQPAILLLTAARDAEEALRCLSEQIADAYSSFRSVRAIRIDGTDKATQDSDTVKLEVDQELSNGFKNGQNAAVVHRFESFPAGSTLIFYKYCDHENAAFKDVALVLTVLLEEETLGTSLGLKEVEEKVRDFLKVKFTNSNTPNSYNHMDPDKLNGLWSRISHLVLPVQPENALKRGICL

[20] = target: Alpha-bungarotoxin (Bungarus multicinctus) (UniProt P60615); experiment: compounds binding labelled alpha-BTX control protein – biochemical, small-molecule microarray, Alexa647 label, 635/667 nm fluorescence, artefact control for SMM control protein annotation, profiling panel (AID 1117); settings: alpha-BTX-A647 binding fluorescence, higher = more signal
Sequence of Alpha-bungarotoxin (Bungarus multicinctus) (P60615 whole entry, looked up): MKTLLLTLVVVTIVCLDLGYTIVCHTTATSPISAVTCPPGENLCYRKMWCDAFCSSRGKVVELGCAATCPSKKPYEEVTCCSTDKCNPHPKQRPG

Row | SMILES | composite z-score [1] | composite z-score [2] | composite z-score [3] | z-score [4] | composite z-score [5] | composite z-score [6] | composite z-score [7] | composite z-score [8] | composite z-score [9] | composite z-score [10] | composite z-score [11] | z-score [12] | composite z-score [13] | composite z-score [14] | composite z-score [15] | composite z-score [16] | composite z-score [17] | composite z-score [18] | composite z-score [19] | composite z-score [20]
1 | CC1CC/C=C\[C@H]2OC34C=CCN(c5ccc(Cl)cc5)C(=O)[C@H]3N(CCCCCO)C(=O)[C@]4(C)C2C(=O)O1 (stereo not given in full) | 0.925 | -0.153 | 0.648 | 0.4 (inactive) | -1.04 | -0.798 | -1.24 | -0.888 | -1.98 | -0.497 | -0.826 | 0.315 | -2.19 | -0.471 | 0.432 | -0.247 | -0.0626 | -0.163 | -0.614 | -1.16
2 | CN(C)CCCNC(=O)[C@@H]1c2ccccc2C(=O)N(Cc2ccccc2Cl)[C@H]1c1ccc(CO)cc1 | -0.405 | 0.0414 | 0.366 | -0.738 (inactive) | -0.497 | 0.333 | -0.493 | -0.89 | 0.0146 | 0.828 | 0.0979 | -1.7 | -0.505 | -0.139 | -0.464 | -0.124 | -0.114 | 0.213 | 0.779 | 1.74
3 | [N-]=[N+]=Nc1ccccc1[C@H]1OC(c2ccc(OCCCO)cc2)=N[C@@]1(Cc1ccccc1)C(=O)N1CCCCC1 | 0.813 | 1.04 | 1.13 | 1.35 (inactive) | 1.45 | 0.99 | 0.422 | 1.11 | 1.18 | 1.03 | 1.45 | -2.13 | 0.346 | 1.53 | 0.735 | 0.299 | 0.204 | 1.28 | 2.12 | 1.53
4 | C=C[C@@H](OC)[C@H](OC(=O)Nc1ccc(SC)cc1)c1ccc(O)c(F)c1 | 1.2 | -0.0849 | 0.293 | -1.17 (inactive) | 0.588 | 0.288 | -0.198 | 0.213 | 0.19 | 0.312 | 1.33 | 0.362 | -0.374 | -0.25 | -0.479 | -0.142 | -0.0626 | 0.0553 | 0.345 | 1.22
5 | COC(=O)c1cn(C[C@@H](Cc2ccccc2)NC(=O)N[C@H](CO)CCc2oc(C(C)=O)c(C(=O)OC)c2C(=O)OC)nn1 | 0.741 | 0.067 | -0.255 | 0.138 (inactive) | 0.738 | 0.895 | 0.452 | 1.4 | 0.894 | -0.293 | 0.303 | -0.407 | 0.993 | -0.335 | -0.616 | 0.02 | -0.283 | -0.0789 | 0.862 | 0.177
6 | CC(C)C(=C=CC[C@H](O)c1cccc(OCCO)c1)C[C@H](O)c1cc(Cl)cc(Cl)c1O | 0.507 | -0.217 | 0.0419 | -0.747 (inactive) | 1.43 | 0.0728 | -0.388 | 0.544 | -0.0693 | 0.346 | 0.851 | -0.583 | 0.155 | -0.0005 | -0.698 | -0.126 | 0.23 | 0.0083 | 0.488 | 0.986
7 | CC(C)(C)OC(=O)CC[C@]1(C(=O)NCC(O)CO)N=C(c2ccc(OCCCO)cc2)O[C@H]1c1ccccc1 (stereo not given in full) | 0.835 | 1.1 | 0.897 | -0.495 (inactive) | 0.57 | 0.206 | -0.516 | -0.715 | -1.09 | -0.0014 | 1.32 | -1.74 | -1.13 | 0.451 | 1.24 | -0.0403 | -0.0904 | 0.701 | 1.93 | -0.383
8 | Cc1ccc(S[C@]2(C(=O)NCC(F)(F)F)CC(=O)N(Cc3ccccc3C(F)(F)F)[C@@H]2c2ccc(CO)cc2I)cc1 | 1.46 | -0.255 | 0.956 | -0.0164 (inactive) | -1.34 | -1.49 | -1.96 | -1.28 | -1.7 | 0.283 | -0.784 | -0.414 | -2.12 | -0.423 | -0.214 | -0.0944 | 0.0483 | -0.161 | -0.531 | 0.444
9 | CCCCC(=C=CC[C@@H](O)c1ccccc1OCCO)C[C@@H](O)COCc1ccccc1 | 1.15 | -0.126 | 0.142 | -0.705 (inactive) | 0.114 | -0.158 | -1.14 | -0.126 | -0.498 | 0.596 | 0.0941 | -1.45 | -0.608 | -0.275 | -0.0639 | 0.384 | -0.237 | -0.124 | 0.694 | 1.02
10 | CN(C)C(=O)[C@]1(CCS(=O)(=O)c2ccccc2)N=C(c2ccc(OCCCO)cc2)O[C@@H]1c1ccccc1N=[N+]=[N-] | 1.78 | 0.774 | 0.923 | -2.08 (inactive) | 1.42 | 0.581 | 0.564 | 1.45 | 0.553 | 1.33 | 1.5 | 0.0131 | 0.814 | 1.79 | 0.291 | 0.119 | 0.254 | 1.9 | 2.28 | 1
11 | CC(C)C(CO)N1C(=O)[C@@H]2C3C(=O)OCCC/C=C\[C@H]3OC23C=CCN(C(C)(C)C)C(=O)[C@@H]13 (stereo not given in full) | 1.2 | -0.456 | -0.384 | 0.476 (inactive) | -0.598 | 0.0664 | -0.44 | -0.504 | -0.268 | 1.05 | -0.0297 | -0.57 | -0.383 | -0.903 | -0.804 | -0.124 | 0.0141 | -0.368 | -0.24 | -1.54
12 | C=CC1c2cc(O)c(OC)cc2CCN1Cc1cc2c(cc1Br)OCO2 (stereo not given) | 1.59 | 0.276 | 1.04 | 0.203 (inactive) | -0.0398 | -0.277 | 0.0492 | 0.327 | 0.565 | 1.9 | -0.483 | -2.93 | 0.15 | -0.941 | -1.24 | -0.1 | 0.199 | 0.2 | 1.69 | 0.271
